From the supplement of paper PMC12632987

T1: USP38, Q8NB14
T1 chain: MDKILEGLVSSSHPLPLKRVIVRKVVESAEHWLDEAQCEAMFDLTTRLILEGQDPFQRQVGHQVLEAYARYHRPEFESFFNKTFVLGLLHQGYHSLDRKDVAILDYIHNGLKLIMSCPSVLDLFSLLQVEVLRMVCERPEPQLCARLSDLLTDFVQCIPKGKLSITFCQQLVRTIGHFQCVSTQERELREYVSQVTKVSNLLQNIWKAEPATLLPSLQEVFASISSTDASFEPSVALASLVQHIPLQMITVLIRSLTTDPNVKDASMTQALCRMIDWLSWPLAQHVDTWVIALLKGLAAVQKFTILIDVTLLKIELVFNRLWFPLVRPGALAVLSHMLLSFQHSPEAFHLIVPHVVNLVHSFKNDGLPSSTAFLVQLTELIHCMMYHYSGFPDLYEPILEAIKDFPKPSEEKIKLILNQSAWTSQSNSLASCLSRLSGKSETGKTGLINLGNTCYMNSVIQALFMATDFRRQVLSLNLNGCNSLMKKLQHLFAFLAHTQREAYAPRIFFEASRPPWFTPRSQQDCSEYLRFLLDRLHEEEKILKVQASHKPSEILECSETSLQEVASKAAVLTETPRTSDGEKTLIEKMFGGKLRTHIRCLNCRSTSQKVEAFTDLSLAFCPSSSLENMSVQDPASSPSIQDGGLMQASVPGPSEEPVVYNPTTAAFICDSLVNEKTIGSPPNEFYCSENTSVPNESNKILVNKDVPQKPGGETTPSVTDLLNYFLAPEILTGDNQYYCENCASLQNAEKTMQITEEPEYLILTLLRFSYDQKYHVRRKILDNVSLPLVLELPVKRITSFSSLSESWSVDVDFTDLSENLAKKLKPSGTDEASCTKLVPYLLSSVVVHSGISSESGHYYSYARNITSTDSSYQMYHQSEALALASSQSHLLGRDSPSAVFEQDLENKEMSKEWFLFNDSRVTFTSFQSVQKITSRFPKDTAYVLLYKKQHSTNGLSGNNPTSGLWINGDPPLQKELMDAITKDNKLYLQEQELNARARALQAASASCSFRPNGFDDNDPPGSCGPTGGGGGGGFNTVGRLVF


Molecular target: T1, USP38, Q8NB14
Experiment: median log2 fold change of GCK-ALFA target abundance (FLAG IP / Myc IP barcode read proportion) (log2 ratio); each designed protein is fused to an ALFA-tag nanobody in HEK293 cells to bring the named protein to FLAG-tagged glucokinase (GCK); Myc marks an untargeted standard; higher = target protein stabilised (more abundant)
Conditions: target protein: 3xFLAG-MCP-GCK-ALFA reporter; HEK293 landing pad (RPLP)
Method in brief: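 Binders fused to an ALFA nanobody were recombined as a library into HEK293 landing-pad cells, which were induced with 2 μg mL^−1 doxycycline and then transfected to express a FLAG-tagged target and a Myc-tagged standard. After 48 h, circular RNA barcodes recovered by anti-FLAG and anti-Myc immunoprecipitation of lysates were reverse transcribed, amplified and sequenced. Each binder's target abundance is the median log2 ratio of FLAG to Myc barcode read proportions, from barcodes present at ≥10^−7 in both replicates, binders carrying ≥3 barcodes per replicate, a 10^−6 pseudocount and pooled replicates.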

Binder | median log2 fold change
usp_38_diff_out_5_164_594 (protein) GVDAALAEIDKITEEAIKKMEELLEKAKKNPEQLDEYKKKLTEITNEALDKINATTTAALEAHPEQADTILAHYDKQVTKMLTKYQEALDEIEKLKKEKE | -0.474
usp_38_diff_out_5_164_596 (protein) SVEEALKELTELTDKTIAEIDKLVAEAKKNPEKLDEYEKQLTETTNEAIDKMNEITTKALEANPEKADEILSHYDEQMTRLLTRYAEAKAEIEALKKALE | -0.12
usp_38_diff_out_4_99_568 (protein) MKEEKVKEVKELTERAKELLEKAKEAFELSHEERKKKAEELRKELDELAKRMGAIYFEARDSGDEELIEAVTEEADEFVDAYNEAAEALNLLEHEVLEEE | -0.28
usp_38_diff_out_5_164_588 (protein) GLEEYLEEIDKITEETIEKLKKLLEEAKKNPEKLEEYEKEIEKLTEEALDKINEVVTEALEKHPEKAEEILAHYDEQVTRLLTAYQEAKKELEKLKKEKE | 0.25
usp_38_diff_out_5_164_585 (protein) GVEEAKKKMTELTEETIKKLEELLKKAKENPEKAEEYLKEANKLVQEALDELNRITTETLEAHPEQAEEILAHYSEQVTKLLTKYQEVMKEIKEIIKKAK | 0.00563
usp_38_diff_out_4_99_577 (protein) EKEKKVEEVKKIKEELKKLKEEAEAAKKLPLEERKKVAEELSKRLDELAKRLGKIYFEARDTGDKELIKAVTEEANKAVDEYLKAATALNELQSLVDEER | -0.345
usp_38_diff_out_5_164_584 (protein) EVEEAFKEMDALTEETIKKLNELLKEAKENPEKAEEYLKEATSLVNSALDKLNEITTETLEKHPEKAEEILKHYDERVTKLLTEYQKVKEEIQKIIEEAK | -0.0565
usp_38_diff_out_5_164_586 (protein) TVEAAKKQMDEITEKLIKELKKLKEEAEKDPSKLDEIEKEANEKTNKAIDEMTAITTETLEANPEKADEILAHYSEQIDKMLKEYQELMDYIKKLKEEKE | -0.179
usp_38_diff_out_5_164_605 (protein) GVEEALERLERIREELKKELDELLEEAKKNPEKLEEYKKKVTEKVNEAIDEMNEVTTAALEAHPERADEILAHYDEVVTEMLEHYNKVMEELEKLKKEYE | -0.0369
usp_38_diff_out_5_164_599 (protein) SLEEYLRRMEEIREKLIKELKELLEEAKKNPEKLEEIKKEVEKKTEEALNEMNEITTAALEAYPERAEEILRHYSEQVEKMLTEYQEVMEELEKLEKEKK | -0.404
usp_38_diff_out_5_164_602 (protein) SLEEYLKEMDELTKELIEELKKLVEEAKKNPEKLEEYKKKINEKTNEAIDKMNEITTKALEEFPEKAEEILKHYSEQIDKMLEAKNAAMKELDALKKAQA | 0.277
usp_38_diff_out_4_99_574 (protein) EKEEKVKKAEEIAKKLEELLKEAKKARELSTEERRKKAEEIRKELDELAKELGKIYFEARDSGDKELIKEVEEVAKKAVDAYEKAATELFELEDEVQQEE | -0.356
usp_38_diff_out_5_164_582 (protein) GVEEYLAEMEAIRDETIAKLDALLAEAKENPEKLDEYKKEITDTTNEAINRMTEVTTRALEEHPEKAEEILARYSELMDELLTHYNAVMEELEKLKEELE | -0.0672
usp_38_diff_out_5_164_603 (protein) AVEAALAEMDAIAAELKKELEKLLEEAKKNPEKLEEYKKKLTEATNAALDRLNATTTAALEAAPERADEILAHYDRVVTEMLTKYQEAKEELEKLKKEAA | -0.21
usp_38_diff_out_4_99_579 (protein) EKEKMVERLKELTKRAERLREEAEAAFSLPLEERRELAERLREELDRLAEEAAEIYFEARDSGDEELIKAVEKEADKFVDAYLAAGTALNELEHLVLEEE | -0.154
usp_38_diff_out_4_99_569 (protein) EKEKKVKEVKKIKEKIEELLKEAEEAEKLSVEERRKKAEEIRKELDELAKKLGKLYFEARDSGDKELIEAVNKEADKAVDAYKEAATKLHELEAKVQEEE | -0.151

Binder | median log2 fold change
usp_38_diff_out_4_99_566 (protein) MKEELVKKVKELKKKAEELKKKAEEAFKLDHEERKKVAEELEKELDEIAKEMGAIYFSARDSGDAELIKAVQKEADEFVDAYNEAATALNELRHLVLEEE | 0.0841
usp_38_diff_out_5_164_600 (protein) SVEESLAEIDKITAELKEELKALLAEAKENPEKLKEYKKKMTEKMNEAIDKMNEITTKTLEAYPEQADTILAHYDRRMTEMLTAYNEAMKELEALEKELA | -0.0274
usp_38_diff_out_5_164_592 (protein) GVEKYLEELQKITDEAIKELKELLEEAKENPEKLEEYKKKATEKTNEAIDKMNEITTKALEEHPEQADTILAHYDEQVTKLLTEYNEVLKEIEELKKKKE | 0.0989
usp_38_diff_out_4_99_571 (protein) EKEKIVEEVKKLKEEAEKLLKEAKEAKKLSTEERRKKAEEIRKKLDELAKEMGKLYFEARDSGDKELIEEVNKEADEFVDAYEKAATELFELEAEVEEEE | -0.355
usp_38_diff_out_4_99_570 (protein) KKEELVERAKELKERAEELLKEAKKARELSTEERAKKAAEIDKELDELAKEMGEIYFEARDSGDEELIEAVTEVADEFVKAYEKAATELFELQAEVQEEQ | -0.0709
usp_38_diff_out_5_164_583 (protein) GVEEYLARLDAIKKETIEELDKLLEEAKKNPEKLEEYKKKITEITNKAINEMTKVTTEALEEFPEQAETILAHYSERIDELLKHYNEVMKELEKLKKELE | 0.0633
usp_38_diff_out_4_99_573 (protein) KKEELVEEVKRLTEEVKEIKKEAEAAKSLPLEERRATAEELRRRLDELARRMGEIYFEARDSGDEELIEAVEEEADKFVDEYLKAGTALNELESEVLEAE | 0.007
usp_38_diff_out_5_164_604 (protein) AVEEALAKMKAITEELKKKFDELLAEAKKNPEKLDEYKKEVTEALNKAIDEMNEVTTAALEAAPEQADTILAAYDENVTEMLTHYQAVMDELKALEKEAA | -0.333
usp_38_diff_out_4_99_575 (protein) EKEEMVERVKRLTEEVRRLLEEVEAARTLSPEERRALAERASAELDRLAEEMGKIYFEARDSGDKELIKAVTEAGDEFVDAYERAGLALAELRNEVDEES | -0.45
usp_38_diff_out_5_164_589 (protein) GVEKYLEEIDKLTEEAIAKIKELLAEAKKNPEKLDEVEKEIKELTDKTLDEINKITTEALEKFPEKAEEILSHYDEQVTKLLTAYQAALDELAKLKKEKA | -0.351
usp_38_diff_out_4_99_572 (protein) EREEMVERMKELTERLKELTARAKAARALPPAERAAAAAALREELDRLAREAGEIYFRARDSGDKELIEEVGKVADEFVDAYLEAGTALNELEAEVDAAA | 0.235
usp_38_diff_out_5_164_593 (protein) GVEEYLEELEKITEEAIKKLKELLEEAKKDPSKLEEYKKKATELVNEAIDKMNEITTEALEKHPEKADEILEHYDRQVTRLLTEYQKVMDEIEKIKKELE | -0.211
usp_38_diff_out_4_99_565 (protein) EKERMVEEVRRLTERARELLERARAAFELPPEERRRTAEELARELDELARRMGAIAFAARDSGDPELIKAVNEEADEFVDAYTEAATALNELRHLVLQEE | 0.126
usp_38_diff_out_4_99_578 (protein) EKEKKVEELKKLTEKAKELKKEAEAAKTLSLEERKKKAEELRKELDKIAEEAAKIYFEARESGDKELIEAVEKEAKKFVDAYLEAGTALNELQHEVDEAE | -0.163
usp_38_diff_out_4_99_580 (protein) EKEKKVKELKKLTEEAKKIKEEAEAAKSLPLEERKKKAEELRKRLDELAKRAAAIYFEARDSGDEELKKAVEEEADKFVDAYLEAGTALNELEHLVLEEE | 0.145
usp_38_diff_out_5_164_587 (protein) MVEEYLKEMEKITEEAIKKLEELLAEAKKNPEKLDEYKKEIEKLVEKALNEINELVTKALEENPEKAEEILKKYDELVTKLLTAYQKAMKELEALKKEKA | -0.281
